Assay results taken from PubChem BioAssay.
The source made the active and inactive calls.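 How the source made its calls: active means normalized viability below 100% at a tested concentration; inactive means the rest.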

Assay: ovarian cancer cell viability with rucaparib, profiling panel, oncology-focused library, rucaparib conditional (AID 1508598)
Settings: patient-derived ovarian cancer cells, CellTiter-Glo viability, 144 h; at 5 µM; OCI-C5x cells; without rucaparib; hits give low values

Row | SMILES | viability
1 | CC(C)[C@@]12O[C@@H]1[C@@H]1O[C@]13[C@]1(O[C@@H]1C[C@@H]1C4=C(CC[C@@]13C)C(=O)OC4)[C@@H]2O | 8.72% (active)
2 | C/C(=C\c1csc(C)n1)[C@H]1C[C@@H]2O[C@]2(C)CCC[C@H](C)[C@H](O)[C@@H](C)C(=O)C(C)(C)[C@H](O)CC(=O)O1 | 40.3% (active)
3 | C/C(=C\c1csc(C)n1)[C@H]1C[C@@H]2O[C@@H]2CCC[C@H](C)[C@H](O)[C@@H](C)C(=O)C(C)(C)[C@H](O)CC(=O)O1 | 41.6% (active)

Same assay, conditions: patient-derived ovarian cancer cells, CellTiter-Glo viability, 144 h; at 5 µM; OCI-P5x cells; with rucaparib 20 µM; hits give low values; 100% = cells with rucaparib alone

Row | SMILES | viability
4 | CC(C)[C@@]12O[C@@H]1[C@@H]1O[C@]13[C@]1(O[C@@H]1C[C@@H]1C4=C(CC[C@@]13C)C(=O)OC4)[C@@H]2O | 10.3% (active)
5 | C/C(=C\c1csc(C)n1)[C@H]1C[C@@H]2O[C@]2(C)CCC[C@H](C)[C@H](O)[C@@H](C)C(=O)C(C)(C)[C@H](O)CC(=O)O1 | 43.9% (active)
6 | C/C(=C\c1csc(C)n1)[C@H]1C[C@@H]2O[C@@H]2CCC[C@H](C)[C@H](O)[C@@H](C)C(=O)C(C)(C)[C@H](O)CC(=O)O1 | 43.6% (active)
